Here are results for 52 compounds from PMC4336329 (PLoS ONE, 2015).

SMILES strings stand for the structures. About 2,200 (0.71%) of roughly 310,000 compounds showed an effect of 50% or more. The effect is printed as a negative number. For the sample, strong results were picked, then their nearest neighbours and some compounds at random.

Chain of human ether-à-go-go-related gene (hERG) potassium channel (Q12809 whole entry, looked up): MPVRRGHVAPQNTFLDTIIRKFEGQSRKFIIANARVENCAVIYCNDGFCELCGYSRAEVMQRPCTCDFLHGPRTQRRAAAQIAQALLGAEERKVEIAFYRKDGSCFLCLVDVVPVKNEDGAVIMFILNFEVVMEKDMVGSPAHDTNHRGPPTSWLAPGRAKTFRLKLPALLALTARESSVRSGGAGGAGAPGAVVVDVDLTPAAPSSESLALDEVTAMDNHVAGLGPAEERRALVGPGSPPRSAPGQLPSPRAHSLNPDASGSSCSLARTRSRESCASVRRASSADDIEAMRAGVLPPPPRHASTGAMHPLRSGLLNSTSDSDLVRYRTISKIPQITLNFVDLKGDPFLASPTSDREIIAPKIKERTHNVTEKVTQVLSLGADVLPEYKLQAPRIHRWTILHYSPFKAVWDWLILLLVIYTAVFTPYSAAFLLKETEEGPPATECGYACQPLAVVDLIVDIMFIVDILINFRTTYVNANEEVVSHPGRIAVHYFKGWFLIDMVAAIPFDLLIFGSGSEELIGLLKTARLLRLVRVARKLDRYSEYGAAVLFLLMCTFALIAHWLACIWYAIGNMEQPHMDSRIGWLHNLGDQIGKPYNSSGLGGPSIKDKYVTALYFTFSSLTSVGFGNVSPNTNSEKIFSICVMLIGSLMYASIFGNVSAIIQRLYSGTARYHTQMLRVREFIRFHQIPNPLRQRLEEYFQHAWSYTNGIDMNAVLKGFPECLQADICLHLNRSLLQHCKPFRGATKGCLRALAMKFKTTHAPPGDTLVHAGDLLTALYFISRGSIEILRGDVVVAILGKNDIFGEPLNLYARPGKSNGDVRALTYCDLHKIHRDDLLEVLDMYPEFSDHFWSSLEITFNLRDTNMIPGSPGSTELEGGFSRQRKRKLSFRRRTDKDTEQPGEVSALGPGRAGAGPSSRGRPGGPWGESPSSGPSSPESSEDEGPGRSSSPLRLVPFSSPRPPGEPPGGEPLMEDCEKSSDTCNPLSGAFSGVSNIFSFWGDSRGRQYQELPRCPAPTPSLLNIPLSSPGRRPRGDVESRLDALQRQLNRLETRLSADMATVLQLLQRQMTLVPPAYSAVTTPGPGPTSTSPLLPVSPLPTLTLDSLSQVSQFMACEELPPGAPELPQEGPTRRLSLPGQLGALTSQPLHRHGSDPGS

The test concerns the target human ether-à-go-go-related gene (hERG) potassium channel (human, UniProt Q12809). Nature of the test: primary screen, population patch clamp on CHO cells stably expressing hERG; higher = less effect of the substance.
As to `O=C(Nc1ccccc1N1CCCCC1)c1cc(S(=O)(=O)N2CCOCC2)ccc1Cl`, the “hERG current change (%, negative = inhibition) at 1uM” value turned out to be 7.72%.

As for `CCOc1ccccc1N1CCN(CC(=O)Nc2ccccc2C(=O)NC2CC2)CC1`, the “hERG current change (%, negative = inhibition) at 1uM” value was found to be -23.5%.

Regarding `COc1cccc(N2CC(C(=O)OC(C)C(=O)c3ccccc3)CC2=O)c1` (stereo not shown), the “hERG current change (%, negative = inhibition) at 1uM” value is recorded as 5.64%.

As for `Cc1ccccc1Nc1nc(N)nc(COC(=O)c2cccc(S(=O)(=O)N(C)C)c2)n1`, the “hERG current change (%, negative = inhibition) at 1uM” value was 8.43%.

With `COc1ccc(C(=O)NC2CC3CCCC(C2)N3CC(C)C)cc1` (stereo not shown), the “hERG current change (%, negative = inhibition) at 1uM” value was -13.5%.

Take `CCCCNC(=S)NNC(=O)c1cc(C2CC2)nc2ccccc12`: the “hERG current change (%, negative = inhibition) at 1uM” value is listed as 13.2%.

As to `Cc1nc2c(n1C1CCCCC1)C(=O)c1ccccc1C2=O`, the “hERG current change (%, negative = inhibition) at 1uM” value is given as 19.1%.

On to `CCOc1cc(C#N)ccc1OCC(=O)N1CCN(C(=O)c2cccs2)CC1`, for which the “hERG current change (%, negative = inhibition) at 1uM” value was found to be -16.1%.

Turning to `CCCCNC(=O)CCCn1c(=S)[nH]c2cc3c(cc2c1=O)OCO3`, the “hERG current change (%, negative = inhibition) at 1uM” value stood at 19.2%.

With `COc1ccccc1C1CCN(Cc2ccccc2)CC1`, the “hERG current change (%, negative = inhibition) at 1uM” value was 8.45%.

On to `Cl.ClCCN1C2=NCCCN2c2ccccc21`, for which the “hERG current change (%, negative = inhibition) at 1uM” value is reported as -1.36%.

As to `CCOc1ccc(CN2CCN(Cc3cccn3-c3nccs3)CC2CCO)cc1` (stereo not shown), the “hERG current change (%, negative = inhibition) at 1uM” value is -84%.

With `CCN(CC)S(=O)(=O)c1cccc(C(=O)Nc2ccc(C#N)cc2)c1`, the “hERG current change (%, negative = inhibition) at 1uM” value is recorded as -74%.

As for `CC(=O)Nc1ccc(S(=O)(=O)NCc2ccc(C(=O)NCCCN3CCC(C)CC3)cc2)cc1`, the “hERG current change (%, negative = inhibition) at 1uM” value was 16.7%.

In the case of `Cc1ccc(N2C(=O)/C(=C/N3CCN(C(=O)c4ccco4)CC3)C(=O)NC2=S)cc1C`, the “hERG current change (%, negative = inhibition) at 1uM” value stood at 1.67%.

With `C/C(=N\NC(=O)CN1CCN(S(=O)(=O)c2ccc(C)cc2)CC1)c1ccc(O)cc1`, the “hERG current change (%, negative = inhibition) at 1uM” value is recorded as 9.16%.

Regarding `COc1ccc(/C=N/Nc2nc(N3CCCC3)nc(N3CCCC3)n2)cc1O`, the “hERG current change (%, negative = inhibition) at 1uM” value came to 7.51%.

Consider `Cc1ccc(NC(=O)COc2ccc(S(=O)(=O)N3CCOCC3)cc2)cc1`, for which the “hERG current change (%, negative = inhibition) at 1uM” value is on record as 13.6%.

For `CCOC(=O)C1(CCOc2ccccc2)CCN(Cc2cccc(F)c2)CC1`, the “hERG current change (%, negative = inhibition) at 1uM” value is -7.5%.

For the compound `COc1ccc(CNc2nc3ccccc3n2CCN2CCOCC2)cc1`, the “hERG current change (%, negative = inhibition) at 1uM” value worked out at -46.5%.

Take `CCOc1ccccc1CN1CCN(Cc2nc3c(s2)CCCC3)CC1CCO` (stereo not shown): the “hERG current change (%, negative = inhibition) at 1uM” value is recorded as -26.6%.

On to `O=C(CN1CCN(C(=O)c2cccc(-n3cnnn3)c2)CC1)Nc1ccccc1Cl`, for which the “hERG current change (%, negative = inhibition) at 1uM” value is -92.9%.

For `CN(C)CCCNCC(=O)Nc1ccc(Cl)cc1C(=O)c1ccccc1.O=C(O)C(=O)O`, the “hERG current change (%, negative = inhibition) at 1uM” value is recorded as -21.2%.

As to `Cc1ccc(CNC(=O)c2cc3c(=O)n4ccccc4nc3n(CC3CCCO3)c2=N)cc1` (stereo not shown), the “hERG current change (%, negative = inhibition) at 1uM” value is on record as -85.7%.

For the compound `COc1ccccc1/C=C/CN1CCC(n2nccc2NC(=O)CCc2ccccc2)CC1`, the “hERG current change (%, negative = inhibition) at 1uM” value came out at -24.8%.

Take `Cc1ccc(SCCC(=O)NCCSCc2ccccc2C)cc1`: the “hERG current change (%, negative = inhibition) at 1uM” value was 10.1%.

As for `O=C(CCn1nnc2ccccc2c1=O)N[C@@H](Cc1c[nH]c2ccccc12)C(=O)O`, the “hERG current change (%, negative = inhibition) at 1uM” value is given as 11.6%.

On to `C=CCc1ccc(OCC(O)CN2CCN(Cc3ccccc3)CC2)c(OC)c1.Cl` (stereo not shown), for which the “hERG current change (%, negative = inhibition) at 1uM” value is -10.6%.

For the compound `CNc1cccc2c1C(=O)c1ccccc1C2=O`, the “hERG current change (%, negative = inhibition) at 1uM” value is 5.62%.

In the case of `COc1ccc(C(Nc2cc(C)ccn2)c2ccc3ccc(C)nc3c2O)cc1` (stereo not shown), the “hERG current change (%, negative = inhibition) at 1uM” value is 4.46%.

With `O=c1cc(CN2CCN(S(=O)(=O)/C=C/c3ccccc3)CC2)c2ccc(O)cc2o1`, the “hERG current change (%, negative = inhibition) at 1uM” value turned out to be -29.8%.

Take `CCOC(=O)Cc1nnc(-c2ccccc2)o1`: the “hERG current change (%, negative = inhibition) at 1uM” value turned out to be 5.78%.

On to `CCNc1nc(NCC)nc(N/N=C/c2ccc(Br)cc2)n1`, for which the “hERG current change (%, negative = inhibition) at 1uM” value is reported as 8.67%.

For `Cc1cc(C)n(CC(O)CN(c2ccccc2)S(=O)(=O)c2ccc3ccccc3c2)n1` (stereo not shown), the “hERG current change (%, negative = inhibition) at 1uM” value was 6.41%.

Turning to `CCN(CC(=O)N1CCOCC1)S(=O)(=O)c1ccccc1`, the “hERG current change (%, negative = inhibition) at 1uM” value is reported as 12.4%.

As to `COc1ccc(NC(=O)CN(C)C(=O)c2ccc(NC3CC3)c([N+](=O)[O-])c2)cc1`, the “hERG current change (%, negative = inhibition) at 1uM” value was -68.6%.

Take `Cc1cccn2c(=O)c3cc(C(=O)NCC4CCCO4)c(=N)n(C4CCCC4)c3nc12` (stereo not shown): the “hERG current change (%, negative = inhibition) at 1uM” value is -80.3%.

As to `Cc1c(C(=O)OCC(=O)NCc2ccco2)oc2ccccc12`, the “hERG current change (%, negative = inhibition) at 1uM” value was determined as 10.1%.

Regarding `O=C(OCc1ccc([N+](=O)[O-])cc1)c1cc(S(=O)(=O)N2CCCCC2)ccc1N1CCOCC1`, the “hERG current change (%, negative = inhibition) at 1uM” value was -77.9%.

On to `NC(=O)c1sc2nc(N3CCCCC3)c3c(c2c1N)CCCC3`, for which the “hERG current change (%, negative = inhibition) at 1uM” value is listed as 4.86%.

Turning to `COc1cc(-c2nc3ccccn3c2NCC2CCCO2)ccc1O` (stereo not shown), the “hERG current change (%, negative = inhibition) at 1uM” value is recorded as 2.7%.

For the compound `Cc1nc([N+](=O)[O-])cn1CC(=O)Nc1ccc(Cl)cc1`, the “hERG current change (%, negative = inhibition) at 1uM” value is recorded as 14.3%.

Consider `O=C1CSC2(CCCCC2)N1CCO`, for which the “hERG current change (%, negative = inhibition) at 1uM” value was 12.4%.

Consider `O=C(Nc1ccccc1C(=O)N1CCCC1)c1ccc(Cl)cc1Cl`, for which the “hERG current change (%, negative = inhibition) at 1uM” value stood at 10.3%.

Regarding `CC(C)OC(=O)Cc1ccccc1`, the “hERG current change (%, negative = inhibition) at 1uM” value is 10.3%.

With `O=C(NCC(c1ccco1)N1CCCC1)c1ccccc1Sc1ccc(C(F)(F)F)cc1[N+](=O)[O-]` (stereo not shown), the “hERG current change (%, negative = inhibition) at 1uM” value is on record as 4.07%.

Consider `Cl.O=C(NCCN1CCCC1)c1cccc(Cl)c1`, for which the “hERG current change (%, negative = inhibition) at 1uM” value is listed as -13.1%.

On to `Cc1ccc(-c2nc(CS(=O)CC(=O)NCCN3CCCCCC3)c(C)o2)cc1` (stereo not shown), for which the “hERG current change (%, negative = inhibition) at 1uM” value amounted to 15.5%.

`Cc1ccc(CN2CCN(CC(=O)NCCCN3CCN(c4ccc(F)cc4)CC3)C2=O)cc1`: the “hERG current change (%, negative = inhibition) at 1uM” value was -56.6%.

For the compound `COC(=O)[C@H](C)NC(=O)Nc1ccc(C)c(C)c1`, the “hERG current change (%, negative = inhibition) at 1uM” value is recorded as 15.2%.

With `Cc1cccc(CN2CCN(CC(=O)NCCCN3CCCC3=O)C2=O)c1`, the “hERG current change (%, negative = inhibition) at 1uM” value was found to be 11.8%.

On to `COc1c2c(cc3oc(=O)c4c5ccc(O)cc5oc4c13)OC(C)(C)CC2`, for which the “hERG current change (%, negative = inhibition) at 1uM” value is 17.1%.
